From PubChem BioAssay AID2391 (Southern Research Specialized Biocontainment Screening …, 2010)
Several values for one entry are separate records, joined by “and”; a condition that tells them apart may be missing. Equal values may be shown once. Screen size: about 310,000 compounds; about 410 (0.13%) were called active. Another 2% or so got no clear call; they are omitted. The rule behind the calls is not given here. These entries were drawn from the full list. Measured potencies and affinities stand elsewhere.

Test: RSV antiviral activity via CPE protection, HEp-2 cells, primary 10 µM value included (AID 2391)
Conditions: RSV-induced CPE inhibition, at 10 µM, active compounds read high

CPE inhibition, inactive:
NC(=O)c1ccc(OCC2CCCO2)cc1 (stereo unspecified) 0.89%
Cc1cccc(COCC(CC(C)C)N2CCN(C(=O)c3ccc(C(C)(C)C)cc3)CCC2=O)c1 (stereo unspecified) -2.89%
COCCn1c(-c2ccccc2)nc2oc3ccccc3c(=O)c2c1=O 1.49%
O=C(c1ccccc1Br)N1N=C(c2ccccc2)CC1c1ccccc1F (stereo unspecified) 13.7%
Cc1c(C)c2ccc(OCC(=O)NCc3ccccn3)cc2oc1=O 1.94%
Cc1cc(=O)oc(C)c1C(=O)NCCc1ccccc1 -0.07%
CCC(=O)Nc1sc2c(c1C(=O)OC)CCN(Cc1ccccc1)C2 -0.39%
Cc1ccc(C(CC(=O)O)C2CCOC(C)(C)C2)cc1 (stereo unspecified) 0.31%
c1ccc(Cn2nnc3c(N4CCCC4)ncnc32)cc1 -0.08%
c1ccc(Cn2nnc3c(N4CCOCC4)ncnc32)cc1 1.51%
Cc1nnc2sc(-c3cccc(F)c3)nn2c1=O 0.29%
CC(C)CN1CCN(Cc2cnc(-c3ccc(Cl)cc3)nc2)CC1CCO (stereo unspecified) 19.2%
O=C(Nc1nnc(C2=COCCO2)o1)c1ccc([N+](=O)[O-])cc1 0.76%
CCc1cccc(C)c1NC(=O)C1CC=CCC1C(=O)O (stereo unspecified) -1.43%
COc1ccc(/C=C/c2nc3sc4c(c3c(=O)o2)CCC4)cc1 2.5%
O=c1oc(/C=C/c2ccco2)nc2sc3c(c12)CCC3 2.04%
Cc1ccc(OCC(=O)N2c3ccccc3CC2C)c([N+](=O)[O-])n1 (stereo unspecified) -0.02%
COc1ccc(/C(C)=N/Nc2ccc(C(=O)O)cc2)c(OC)c1 1.98%
COc1ccc(OC)c(/C(C)=N/Nc2ccc(C(=O)O)cc2)c1 0.2%
CCN(CC)CCOc1ccc2c(c1)C(=NNC(=O)c1ccccn1)c1cc(OCCN(CC)CC)ccc1-2 -1.74%
O=C(NN=C1c2ccccc2-c2ccccc21)c1ccccn1 1.09%
COc1ccc2[nH]c(C)c(C(=O)CN3CCN(C/C=C/c4ccccc4)CC3)c2c1 4.44%
CC(C)C1Cc2c(sc3c2c(=O)n(-c2ccccc2)c2n[nH]c(=S)n32)CO1 (stereo unspecified) 2.95%
CC(/C=N/NC(=O)c1cc(-c2ccc(C)o2)[nH]n1)=C\c1ccccc1 0.3%
COc1cccc(NC(=O)NCCCCc2ccccc2)c1 6.21%
Cc1cc(C(C)(C)C)c(O)c(C(C)(C)C)c1 -0.15%
CC(C)(C)c1ccc(O)c(O)c1 3.31%
NNC(=O)c1csc(-c2cccc(C(F)(F)F)c2)n1 9.01%
O=C(c1cc(Br)ccc1OC(F)F)N1CCN2CCCC2C1 (stereo unspecified) 0.87%
CCn1ncc(/C=C/C(=O)Nc2c(C)nn(Cc3ccc(Cl)cc3Cl)c2C)c1C 0.17%
O=C(/C=C/c1ccc(O)c(O)c1)O[C@@H]1C[C@](O)(C(=O)O)C[C@@H](O)[C@H]1O 39.5% and 4.56%
O=C(O)/C=C/c1ccc(O)c(O)c1 0.47%
COc1cc(OC)cc(C(=O)NC(=S)N2CCCCC2c2cccnc2)c1 (stereo unspecified) -0.07%
CCN1CCN(c2ccc(S(=O)(=O)N3CCCCC3)cc2NC(=O)CC(C)c2ccccc2)CC1 (stereo unspecified) -2.47%
Cc1ccsc1C(=O)OCC(=O)NC1CCCCC1C (stereo unspecified) 1.57%
CC1CN(C(C)C)C(C)CC1OC(=O)c1ccccc1 (stereo unspecified) -0.34%
COC(=O)c1ccc(COn2c(=O)c(C)[n+]([O-])c3ccccc32)cc1 2.27%
O=C(COc1ccc(Br)cc1Cl)NNC(=O)c1ccccc1 -0.21%
O=c1[nH]c(COc2ccc(Cl)cc2Cl)nc2ccccc12 20.4%
Cc1nc2c(C)cccn2c(=O)c1NC(=O)c1ccc2c(c1)OCO2 -0.9%
COc1cccc(CN(C(=O)c2ccccc2)C2CCS(=O)(=O)C2)c1 (stereo unspecified) 1.28%
N#CC(c1ccccc1)c1cccc(Cl)n1 (stereo unspecified) -0.33%
COc1ccc(C(=O)N2CC(c3ccccc3)CC2=O)cc1 (stereo unspecified) 1.75%
O=C1CC(c2ccccc2)CN1C(=O)c1ccccc1 (stereo unspecified) 0.02%
Cc1c(C(=O)N2CCC(C)CC2)sc2ncn(CC(=O)N3CCC(C)CC3)c(=O)c12 3.53%
Cc1ccc(-c2nnn(CC(=O)N(CC(=O)NC3CCCC3)c3ccc(F)cc3)n2)o1 2.25%
CC1Cc2ccccc2N1S(=O)(=O)c1cccc(C(=O)NCCCO)c1 (stereo unspecified) -0.32%
Nc1scn[n+]1Cc1cccc2cccnc12 19.5%
Nc1ccc(Cl)c[n+]1Cc1cccc2cccnc12 50.2%
Cc1cc(C[n+]2ncsc2N)c2ncccc2c1 18.8%
Cc1cc(C[n+]2cc(Br)ccc2N)c2ncccc2c1 81%
CCCC(=O)OC1CC(C)N(C(=O)c2ccccc2)c2ccc(C)cc21 (stereo unspecified) 7.5%
COc1ccc(CCNC(=O)COc2cc(C)cc3oc(=O)cc(C)c23)cc1 2.6%
Cc1c(-c2ccccc2Cl)nc2ccccc2c1C(=O)O 1.54%
Cc1c(-c2ccccc2)nc2ccccc2c1C(=O)O 0.81%
NC(=O)CC(NC(=O)Cc1ccc(Br)cc1)c1ccc(NCCN2CCCC2)c([N+](=O)[O-])c1 (stereo unspecified) 0.07%
COC(=O)NNC(=O)C(C)Oc1ccc(Cl)cc1Cl (stereo unspecified) 0.74%
CC(Oc1ccc(Cl)cc1Cl)C(=O)NNC(=O)C(=O)N1CCCC1 (stereo unspecified) 7.07%
COc1ccc(CCn2c(C)cc(C(=O)COC(=O)c3ccc(NC(=O)CC#N)cc3)c2C)cc1 4.94%
COc1ccc(C(=O)OCCc2ccc(O)cc2)cc1 1.11%
Cc1cc(-c2cc(C(=O)NCc3ccccc3)on2)nc(S(C)(=O)=O)n1 2.46%
Cc1ccccc1N(C(=O)CNC(=O)c1ccco1)C(C(=O)NC1CCCCC1)c1ccncc1 (stereo unspecified) 0.97%
CC(=O)NCCNC(=O)c1ccc(Cn2c(=O)[nH]c3ccsc3c2=O)cc1 0.58%
O=[N+]([O-])c1ccc(Cl)c(S(=O)(=O)Nc2ccc(-c3ccc(N4CCOCC4)nn3)cc2)c1 0.86%
O=[N+]([O-])c1ccc(Cl)c(S(=O)(=O)Nc2cccc(-c3ccc(N4CCCC4)nn3)c2)c1 55%
Cc1ccc([N+](=O)[O-])cc1S(=O)(=O)Nc1cccc(-c2ccc(N3CCOCC3)nn2)c1 30.8%
O=S(=O)(Nc1ccc(-c2ccc(N3CCOCC3)nn2)cc1)c1cc(Cl)ccc1Cl 1.29%
COc1ccccc1OCCn1ccnc1 0.82%
O=C(CC1C(=O)NCCN1Cc1cccc(Oc2ccccc2)c1)NCCn1cccn1 (stereo unspecified) 1.61%
CCn1ncc(CNC(=O)C2(C)CC2(Cl)Cl)c1C (stereo unspecified) 2.51%
O=C(O)/C=C/C(=O)NCCC(c1ccccc1)c1ccccc1 -0.16%
O=C(Nc1ccccc1)Nc1ccc(NC(=O)c2ccccc2O)cc1 1.31%
O=C(Nc1cccnc1)c1ccc(Cl)c(S(=O)(=O)N2CCCCC2)c1 10.1%
CCOc1cc(/C=C/c2cc(C(=O)O)c3ccccc3n2)ccc1OC 4.82%
COc1cc(/C=C/c2cc(C(=O)O)c3ccccc3n2)cc(OC)c1O -0.63%
COc1ccc(C2NC(=O)NC(C)=C2C(C)=O)cc1 (stereo unspecified) 2.63%
Cc1cc(Nc2ccccc2)nc(-c2ccccc2O)n1 21.2%
Cc1cc(Nc2ccc(Cl)cc2)nc(-c2ccccc2O)n1 14.1%
C[C@H]1CCC(=O)N(CCSc2ccc(Br)cc2)CC1 0.08%
CC(C)(C)c1n[nH]c2c1CCCC2 3.59%
COc1ccc2c(c1)-c1nc(NC(=O)c3ccco3)sc1CC2 45.2%
COc1ccc2c(c1)Cc1sc(NC(=O)c3cccs3)nc1-2 7.1%
Cc1nnc(SCC(=O)N2CCc3ccccc3C2)n1-c1ccccc1 2.35%
Cc1cc(C)c(NC(=O)CSc2nc3ccccc3c(=O)n2CCCN2CCOCC2)c(C)c1 -0.42%
COc1ccc(CNC(=O)C(C)Sc2nc3ccccc3c(=O)n2CCCN2CCOCC2)cc1 (stereo unspecified) -1.12%
C/C(N)=C(/C#N)C(=O)COC(=O)C(NS(=O)(=O)c1ccc(Cl)cc1)C(C)O (stereo unspecified) 0.82%
Cc1cc(C(=O)N2CCCC(N3CCN(c4cccc(Cl)c4)CC3)C2)nn1C (stereo unspecified) -0.33%
Cc1ccc(OCCCn2ccnc2)cc1C 0.08%
COc1cc(N)c(Cl)cc1C(=O)OCC(=O)Nc1cccnc1Cl 0.52%
COc1cc2c(cc1OC)[C@H](C)N(C(=O)CSc1nc(O)c(C(C)C)c(=O)[nH]1)CC2 0.69%
O=C(/C=C/c1c(F)cccc1Cl)N1CCOCC1 0.12%
O=C(/C=C/c1ccc(OCCCF)cc1)N1CCOCC1 2.87%
Cc1cc(C)n(-c2ccc(C(=O)OCC(=O)NCc3ccc(F)cc3)cc2)n1 0.92%
Cc1nc(-c2noc(-c3cccc(Cl)c3)n2)c(C(F)(F)F)o1 1.74%
CC(C(=O)N1CCc2ccccc21)n1cccc1 (stereo unspecified) 1.93%
CC(Nc1ccc2c(c1)OCCO2)C(=O)N1CCc2ccccc21 (stereo unspecified) 3.03%
